# According to PubChem BioAssay (EPA / NIEHS):
# Where “and” joins values, the source holds several entries; their conditions need not be identical. Equal values may be shown once. Inconclusive results are not listed. Calls of active or inactive are those of the source. How the source made its calls, unless noted: active means hit-call score of the fitted dose curve at least 0.9, where 1 is the maximum; inactive means score below 0.9.
# Columns and labels:
# [1] = read-out: Interleukin-10 (IL10), IL10 (gene 3586); assay: BSK_IMphg_IL10: BioMAP Diversity Plus: IMphg Assay for Interleukin-10 (IL10) Biomarker Activity (AID 2284294); conditions: primary human endothelial cells with macrophages
# Procedure, shortened: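 Human venular endothelial cells cocultured with macrophages, dosed 24 h; IL-10 measured by ELISA, activity relative to DMSO. Cytotoxicity assessed in parallel cultures by sulforhodamine B total-protein staining.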
# [2] = BSK_IMphg_SRB.Mphg: Macrophage Viability Assessment in the BioMAP Diversity Plus: IMphg Assay (AID 2284295); conditions: primary human endothelial cells with macrophages
# Procedure, shortened: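 Venular endothelial cells co-cultured with macrophages, read 24 h after dosing. Total protein measured by 0.1% SRB staining after 10% TCA fixation, absorbance at 560 nm. Fitted in positive direction against DMSO baseline.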
# TTR (gene 7276) = assay: CCTE_GLTED_hTTR_0.5uM: CCTE's human Transthyretin (hTTR) Inhibition Assay, with 0.5uM TTR, Great Lakes Toxicology and Ecology Division (GLTED) Lab (AID 2284320)
# Procedure, shortened: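 Cell-free displacement assay in which human TTR at 0.5 uM was incubated with test chemical for 2 h. Displacement of the ANSA probe was read by fluorescence at 380 nm excitation/475 nm emission. Loss of signal was fitted in the positive direction versus DMSO.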
# [3] = CCTE_Padilla_ZF_Score.Craniofacial: CCTE's 144 Hour Post-fertilization zebrafish Assay Score for Craniofacial Malformation, Padilla Lab (AID 2284405)
# Procedure, shortened: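 Wild-type zebrafish embryos (with chorions), one per well in 10% Hanks', were dosed at 6–8 hpf in sealed plates and kept at 26C. They were rinsed at 5 dpf. At 6 dpf two blinded assessors scored craniofacial malformations by brightfield stereomicroscopy.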
# [4] = CCTE_Padilla_ZF_Score.Edema: CCTE's 144 Hour Post-fertilization zebrafish Assay Score for Edema Malformation, Padilla Lab (AID 2284406)
# Procedure, shortened: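 Wild-type zebrafish embryos, one per well in Hanks' solution, dosed at 6-8 hpf, sealed and reared at 26C on a 14:10 h cycle; rinsed on 5 dpf. At 6 dpf, blinded assessors scored edema by stereomicroscopy.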
# [5] = CCTE_Padilla_ZF_Score.Spine: CCTE's 144 Hour Post-fertilization zebrafish Assay Score for Spine Malformation, Padilla Lab (AID 2284407)
# Procedure, shortened: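 Wild-type zebrafish embryos, one per well in Hanks' solution, dosed at 6–8 hpf in sealed plates at 26C, 14:10 h light:dark; rinsed at 5 dpf. Two blinded assessors scored spinal defects by stereomicroscopy at 6 dpf; fitted versus DMSO.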
# [6] = CCTE_Padilla_ZF_Score.Swim_bladder: CCTE's 144 Hour Post-fertilization zebrafish Assay Score for Swim Bladder Malformation, Padilla Lab (AID 2284408)
# Procedure, shortened: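 Wild-type zebrafish embryos, one per well in 10% Hanks', dosed at 6–8 hpf, sealed, reared at 26C and rinsed at 5 dpf. Blinded assessors scored uninflated swim bladder by stereomicroscopy at 6 dpf, relative to DMSO.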
# [7] = CCTE_Padilla_ZF_Score.Position: CCTE's 144 Hour Post-fertilization zebrafish Assay Score for Position, Padilla Lab (AID 2284409)
# Procedure, shortened: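 Wild-type zebrafish embryos (with chorions) exposed singly from 6–8 hpf in sealed wells of Hanks' solution at 26C, rinsed at 5 dpf. At 6 dpf, blinded assessors scored abnormal water-column position by brightfield stereomicroscopy, relative to DMSO.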
# [8] = CCTE_Padilla_ZF_Score.Living: CCTE's 144 Hour Post-fertilization zebrafish Assay Score for Viability, Padilla Lab (AID 2284410);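 further: larval death at 6 dpf judged by absent heartbeat or coagulation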
# Procedure, shortened: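 Wild-type zebrafish embryos were exposed singly from 6–8 hpf in sealed wells of Hanks' solution at 26C, then rinsed at 5 dpf. At 6 dpf, blinded assessors scored mortality (no heartbeat or coagulation) by stereomicroscopy, fitted against DMSO.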
# [9] = CCTE_Padilla_ZF_Score.Tail: CCTE's 144 Hour Post-fertilization zebrafish Assay Score for Tail Malformation, Padilla Lab (AID 2284414)
# Procedure, shortened: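 Wild-type zebrafish embryos, one per well in 200 uL 10% Hanks', dosed at 6-8 hpf, sealed, and kept at 26 C on a 14:10 h light cycle. Chemical was rinsed out at 5 dpf. Blinded brightfield scoring of tail defects followed at 6 dpf.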
# [10] = CCTE_Padilla_ZF_Score.Blood_pooling: CCTE's 144 Hour Post-fertilization zebrafish Assay Score for Blood Pooling, Padilla Lab (AID 2284415)
# Procedure, shortened: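 Wild-type outbred zebrafish embryos, one per well in 10% Hanks', exposed from 6–8 hpf in sealed plates at 26C on 14:10 h light:dark, rinsed at 5 dpf. Blinded stereomicroscope scoring of blood pooling at 6 dpf; gain-of-signal versus DMSO.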
# [11] = CCTE_Padilla_ZF_Score.Any: CCTE's 144 Hour Post-fertilization zebrafish Assay Score for Any Mortality or Malformation, Padilla Lab (AID 2284416)
# Procedure, shortened: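 Wild-type zebrafish embryos with chorions, one per well in 10% Hanks' from 6–8 hpf, dosed in sealed plates at 26 C, 14:10 h light:dark; rinsed at 5 dpf; blinded scoring at 6 dpf for death or malformation, versus DMSO.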
# [12] = target: Retinoic acid receptor alpha (Homo sapiens) (UniProt P10276); assay: ATG_RARa_TRANS: Attagene TRANS-FACTORIAL HepG2 Assay for human Retinoic Acid Receptor alpha (RARa) (AID 2283005; active means hit-call score of the fitted dose curve at least 0.9, where 1 is the maximum)
# Retinoic acid receptor alpha (Homo sapiens), sequence (P10276 whole entry, looked up, the tested form may be a part): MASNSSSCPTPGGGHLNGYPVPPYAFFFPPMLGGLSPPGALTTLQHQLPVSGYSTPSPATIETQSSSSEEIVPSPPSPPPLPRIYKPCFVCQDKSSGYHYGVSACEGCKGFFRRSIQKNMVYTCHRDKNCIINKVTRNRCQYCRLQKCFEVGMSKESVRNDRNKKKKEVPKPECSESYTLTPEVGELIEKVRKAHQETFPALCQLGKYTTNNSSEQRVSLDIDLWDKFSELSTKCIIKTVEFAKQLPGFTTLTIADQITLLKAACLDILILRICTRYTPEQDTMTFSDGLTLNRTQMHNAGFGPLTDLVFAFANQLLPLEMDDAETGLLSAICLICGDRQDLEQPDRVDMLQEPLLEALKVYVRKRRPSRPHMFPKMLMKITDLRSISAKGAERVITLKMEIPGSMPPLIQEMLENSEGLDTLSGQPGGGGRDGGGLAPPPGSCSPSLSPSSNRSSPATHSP
# Procedure, shortened: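 HepG2 transiently transfected with multiplex GAL4-UAS reporter units including a human RARa–GAL4 chimera; 24 h compound exposure. Reporter mRNA quantified by RT-PCR, 6-FAM labeling and capillary electrophoresis; gain of signal versus DMSO.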
# [13] = target: Nuclear receptor subfamily 1 group I member 2 (Homo sapiens) (UniProt O75469); assay: NVS_NR_hPXR: NovaScreen (NVS) Nuclear Receptor Binding Assay for human Pregnane X Receptor (PXR) (AID 2283365; active means hit-call score of the fitted dose curve at least 0.9, where 1 is the maximum;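 further: a drop in FRET signal versus DMSO baseline means the compound binds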)
# Nuclear receptor subfamily 1 group I member 2 (Homo sapiens), sequence (O75469 whole entry, looked up): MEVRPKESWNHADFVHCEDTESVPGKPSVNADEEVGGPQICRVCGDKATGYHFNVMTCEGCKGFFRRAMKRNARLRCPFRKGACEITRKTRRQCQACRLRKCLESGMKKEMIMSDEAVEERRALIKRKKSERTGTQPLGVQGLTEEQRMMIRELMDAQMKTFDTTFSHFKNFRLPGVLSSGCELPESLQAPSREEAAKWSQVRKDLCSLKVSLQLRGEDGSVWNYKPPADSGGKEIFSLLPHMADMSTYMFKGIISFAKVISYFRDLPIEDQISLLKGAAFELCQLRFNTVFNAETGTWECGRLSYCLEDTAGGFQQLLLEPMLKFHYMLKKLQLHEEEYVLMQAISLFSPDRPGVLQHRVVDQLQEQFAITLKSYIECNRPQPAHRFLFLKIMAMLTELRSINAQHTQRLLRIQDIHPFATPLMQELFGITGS
# Procedure, shortened: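 Human PXR binding measured by TR-FRET in a cell-free format, 2 h exposure. Single-concentration duplicates at 25 uM preceded concentration-response retests of actives; endpoint fitted positively relative to DMSO, loss of signal indicating binding.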
# [14] = target: Peroxisome proliferator-activated receptor gamma (Homo sapiens) (UniProt P37231); assay: NVS_NR_hPPARg: NovaScreen (NVS) Nuclear Receptor Binding Assay for human Peroxisome Proliferator-activated Receptor gamma (PPARg) (AID 2283370; active means hit-call score of the fitted dose curve at least 0.9, where 1 is the maximum)
# Peroxisome proliferator-activated receptor gamma (Homo sapiens), sequence (P37231 whole entry, looked up): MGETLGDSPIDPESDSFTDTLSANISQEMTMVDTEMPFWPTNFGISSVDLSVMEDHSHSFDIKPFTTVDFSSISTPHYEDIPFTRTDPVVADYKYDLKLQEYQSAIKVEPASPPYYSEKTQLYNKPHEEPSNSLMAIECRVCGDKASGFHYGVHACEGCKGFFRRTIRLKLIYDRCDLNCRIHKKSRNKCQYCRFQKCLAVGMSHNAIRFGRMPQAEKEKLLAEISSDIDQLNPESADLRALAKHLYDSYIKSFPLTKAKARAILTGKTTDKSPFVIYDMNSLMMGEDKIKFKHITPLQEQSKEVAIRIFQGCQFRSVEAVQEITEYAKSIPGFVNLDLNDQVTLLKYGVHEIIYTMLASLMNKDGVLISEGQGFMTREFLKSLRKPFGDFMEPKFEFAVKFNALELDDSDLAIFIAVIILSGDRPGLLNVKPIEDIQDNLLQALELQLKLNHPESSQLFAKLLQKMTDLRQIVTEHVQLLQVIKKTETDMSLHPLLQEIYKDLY
# Procedure, shortened: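 Fluorescence polarization readout of ligand binding to extracted human PPARg, measured at 2 h. Duplicate single-point screen at 25 uM, then concentration-series retesting; activity defined as signal loss versus DMSO.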
# [15] = target: human Beta-secretase (BACE), BACE1 (gene 23621) (UniProt P56817); assay: NVS_ENZ_hBACE: NovaScreen (NVS) Enzymatic Assay for human Beta-secretase (BACE) (AID 2283140; active means hit-call score of the fitted dose curve at least 0.9, where 1 is the maximum;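 further: hits are inhibitors that reduce fluorescent substrate signal versus DMSO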)
# human Beta-secretase (BACE), BACE1 (gene 23621), sequence (P56817 whole entry, looked up): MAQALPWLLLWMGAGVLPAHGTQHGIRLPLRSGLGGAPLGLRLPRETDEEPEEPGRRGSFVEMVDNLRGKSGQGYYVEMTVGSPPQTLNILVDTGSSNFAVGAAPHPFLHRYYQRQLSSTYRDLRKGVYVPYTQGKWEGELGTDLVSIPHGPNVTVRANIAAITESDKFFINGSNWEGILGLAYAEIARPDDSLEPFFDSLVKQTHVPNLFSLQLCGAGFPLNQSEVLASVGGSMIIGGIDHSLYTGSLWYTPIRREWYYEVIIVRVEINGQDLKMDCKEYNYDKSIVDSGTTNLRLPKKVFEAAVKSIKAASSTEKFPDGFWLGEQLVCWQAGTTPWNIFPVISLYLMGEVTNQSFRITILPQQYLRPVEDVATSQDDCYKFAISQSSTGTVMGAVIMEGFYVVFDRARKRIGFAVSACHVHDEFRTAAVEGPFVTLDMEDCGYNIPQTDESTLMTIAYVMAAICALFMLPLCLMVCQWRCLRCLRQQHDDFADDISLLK
# Procedure, shortened: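 Compounds were first tested in duplicate at 25 uM, then actives in concentration series, against recombinant BACE1 from SF9 cells. Enzyme activity was measured by fluorescence intensity 1 hour after dosing, with DMSO as negative control.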
# [16] = target: human Ephrin type-A Receptor 1 (EphA1), EPHA1 (gene 2041) (UniProt P21709); assay: NVS_ENZ_hEphA1: NovaScreen (NVS) Enzymatic Assay for human Ephrin type-A Receptor 1 (EphA1) (AID 2283158; active means hit-call score of the fitted dose curve at least 0.9, where 1 is the maximum;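 further: activity is signal loss versus DMSO meaning EphA1 kinase inhibition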)
# human Ephrin type-A Receptor 1 (EphA1), EPHA1 (gene 2041), sequence (P21709 whole entry, looked up): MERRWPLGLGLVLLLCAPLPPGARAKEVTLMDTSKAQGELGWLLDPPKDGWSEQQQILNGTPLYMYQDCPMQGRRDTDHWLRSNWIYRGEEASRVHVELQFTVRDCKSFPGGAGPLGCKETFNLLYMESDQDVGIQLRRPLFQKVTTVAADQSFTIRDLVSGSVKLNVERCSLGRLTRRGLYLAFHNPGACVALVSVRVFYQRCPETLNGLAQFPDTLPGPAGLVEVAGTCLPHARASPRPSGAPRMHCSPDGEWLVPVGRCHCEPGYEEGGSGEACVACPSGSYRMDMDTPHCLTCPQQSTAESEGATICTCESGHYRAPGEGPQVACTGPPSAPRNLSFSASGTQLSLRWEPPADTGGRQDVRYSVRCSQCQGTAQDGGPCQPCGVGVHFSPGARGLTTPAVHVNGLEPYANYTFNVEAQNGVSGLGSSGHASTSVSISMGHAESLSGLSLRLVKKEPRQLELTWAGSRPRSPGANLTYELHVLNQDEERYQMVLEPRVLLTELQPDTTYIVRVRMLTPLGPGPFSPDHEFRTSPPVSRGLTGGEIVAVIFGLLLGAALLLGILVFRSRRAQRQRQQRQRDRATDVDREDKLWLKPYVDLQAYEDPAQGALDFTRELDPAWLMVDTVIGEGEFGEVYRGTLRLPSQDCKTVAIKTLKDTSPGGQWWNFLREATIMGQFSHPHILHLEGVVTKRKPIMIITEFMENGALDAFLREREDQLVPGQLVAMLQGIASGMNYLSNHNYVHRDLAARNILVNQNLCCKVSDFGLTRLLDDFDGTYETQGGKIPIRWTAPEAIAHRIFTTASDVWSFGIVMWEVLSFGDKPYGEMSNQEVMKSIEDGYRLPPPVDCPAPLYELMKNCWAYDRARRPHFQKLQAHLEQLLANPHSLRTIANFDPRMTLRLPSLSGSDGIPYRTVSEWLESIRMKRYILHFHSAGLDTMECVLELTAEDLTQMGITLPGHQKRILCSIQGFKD
# Procedure, shortened: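 Fluorescent substrate conversion, resolved by mobility-shift separation, measured 1 hour post-dosing using recombinant enzyme; signal loss relative to DMSO baseline. Single-concentration duplicates at 25 uM preceded singleton concentration series topping at 50 uM.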
# [17] = target: sheep Cyclooxygenase-1 (Cox1), PTGS1 (gene 443551) (UniProt P05979); assay: NVS_ENZ_oCOX1: NovaScreen (NVS) Enzymatic Assay for sheep Cyclooxygenase-1 (Cox1) (AID 2283239; active means hit-call score of the fitted dose curve at least 0.9, where 1 is the maximum;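 further: actives reduce cyclooxygenase activity so potencies are for inhibitors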)
# sheep Cyclooxygenase-1 (Cox1), PTGS1 (gene 443551), sequence (P05979 whole entry, looked up): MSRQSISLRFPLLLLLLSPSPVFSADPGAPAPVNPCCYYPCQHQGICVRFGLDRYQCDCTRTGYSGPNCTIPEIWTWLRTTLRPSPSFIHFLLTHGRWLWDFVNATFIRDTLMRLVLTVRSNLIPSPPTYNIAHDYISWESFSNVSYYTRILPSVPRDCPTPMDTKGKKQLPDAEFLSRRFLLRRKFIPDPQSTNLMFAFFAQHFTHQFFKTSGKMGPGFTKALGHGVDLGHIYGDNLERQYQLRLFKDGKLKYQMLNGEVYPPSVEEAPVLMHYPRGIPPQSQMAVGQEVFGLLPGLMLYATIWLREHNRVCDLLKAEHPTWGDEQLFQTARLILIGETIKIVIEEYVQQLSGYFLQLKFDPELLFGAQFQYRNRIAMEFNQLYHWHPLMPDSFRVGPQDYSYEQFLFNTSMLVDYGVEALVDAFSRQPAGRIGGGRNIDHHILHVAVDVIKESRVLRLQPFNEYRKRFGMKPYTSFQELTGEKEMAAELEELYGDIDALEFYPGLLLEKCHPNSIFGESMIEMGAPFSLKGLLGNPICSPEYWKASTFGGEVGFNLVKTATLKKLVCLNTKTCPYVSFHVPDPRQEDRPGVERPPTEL
# Procedure, shortened: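 Colorimetric enzyme readout using sheep seminal-vesicle cyclooxygenase-1, measured 0.66 h post-dosing. Single-concentration duplicates at 25 uM first, then concentration series for actives, with DMSO as baseline and plate controls.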
# [18] = target: rat Thyrotropin Releasing Hormone Receptor (TRH), Trhr (gene 25570) (UniProt Q01717); assay: NVS_GPCR_rTRH: NovaScreen (NVS) G Protein-Coupled Receptor Assay for rat Thyrotropin Releasing Hormone Receptor (TRH) (AID 2283329; active means hit-call score of the fitted dose curve at least 0.9, where 1 is the maximum;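 further: hit means lower bound tracer signal versus DMSO baseline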)
# rat Thyrotropin Releasing Hormone Receptor (TRH), Trhr (gene 25570), sequence (Q01717 whole entry, looked up): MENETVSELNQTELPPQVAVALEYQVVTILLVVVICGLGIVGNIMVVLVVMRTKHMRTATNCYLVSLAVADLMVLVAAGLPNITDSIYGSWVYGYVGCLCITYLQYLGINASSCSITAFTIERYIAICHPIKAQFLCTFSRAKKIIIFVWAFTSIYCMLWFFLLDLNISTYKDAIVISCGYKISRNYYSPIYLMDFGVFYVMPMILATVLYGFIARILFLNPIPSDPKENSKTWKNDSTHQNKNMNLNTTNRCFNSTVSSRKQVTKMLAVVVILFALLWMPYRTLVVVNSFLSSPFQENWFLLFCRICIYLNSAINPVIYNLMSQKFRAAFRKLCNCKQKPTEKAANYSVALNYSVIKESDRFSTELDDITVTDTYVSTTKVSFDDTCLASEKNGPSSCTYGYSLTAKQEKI
# Procedure, shortened: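 Test compounds are screened at 25 uM in duplicate against radioligand binding in rat forebrain membranes, with active pairs followed up over a concentration range. Detection uses filter-based radiodetection after a 4 h exposure.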
# [19] = target: Bile acid receptor (Homo sapiens) (UniProt Q96RI1); assay: OT_FXR_FXRSRC1_0480: Odyssey Thera (OT) 8-hour HEK293T Protein-Complementation Assay for Farnesoid X receptor/SRC-1 Co-activator (AID 2283383; active means hit-call score of the fitted dose curve at least 0.9, where 1 is the maximum)
# Bile acid receptor (Homo sapiens), sequence (Q96RI1 whole entry, looked up, the tested form may be a part): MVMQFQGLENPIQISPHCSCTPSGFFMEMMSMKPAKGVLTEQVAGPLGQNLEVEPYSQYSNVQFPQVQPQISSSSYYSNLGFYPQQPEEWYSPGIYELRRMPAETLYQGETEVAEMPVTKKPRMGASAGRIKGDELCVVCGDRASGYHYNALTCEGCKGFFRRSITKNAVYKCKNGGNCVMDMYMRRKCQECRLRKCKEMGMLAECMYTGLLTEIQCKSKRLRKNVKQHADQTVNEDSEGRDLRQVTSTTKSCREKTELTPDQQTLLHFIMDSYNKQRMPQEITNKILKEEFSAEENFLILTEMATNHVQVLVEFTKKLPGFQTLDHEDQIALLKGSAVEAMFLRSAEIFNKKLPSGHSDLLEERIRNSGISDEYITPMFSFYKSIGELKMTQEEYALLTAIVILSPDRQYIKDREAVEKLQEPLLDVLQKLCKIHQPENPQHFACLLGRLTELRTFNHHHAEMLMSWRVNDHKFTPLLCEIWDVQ
# Procedure, shortened: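 Human kidney HEK293T cells carried FXR/SRC-1 fragment-complementation constructs. Compounds were added and incubated 8 h. Reporter reassembly upon receptor–co-activator interaction was then quantified by fluorescence, with curves fitted in the positive direction relative to DMSO.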
compound,measurement,setting,value
OC(C(F)(F)F)(C(F)(F)F)C(O)(C(F)(F)F)C(F)(F)F,AC50,[1],23.6 µM (active) and 21.1 µM (active)
same,AC50,[2],41.5 µM (active) and 37.7 µM (active)
same,AC50,TTR (gene 7276),11 µM (active)
same,AC50,[3],2.57 µM (active)
same,AC50,[4],2.66 µM (active)
same,outcome,[5],inactive
same,AC50,[6],2.66 µM (active)
same,outcome,[7],inactive
same,AC50,[8],11.8 µM (active)
same,outcome,[9],inactive
same,outcome,[10],inactive
same,AC50,[11],2.21 µM (active)
CC(=O)Nc1c(I)c(NC(C)=O)c(I)c(C(=O)O)c1I,outcome,[12],inactive
O=C(CC(C(=O)OC1CCCCC1)S(=O)(=O)O)OC1CCCCC1 (stereo not given),AC50,[13],8.32 µM (active)
same,outcome,[14],inactive
CC(C)CC(=O)CC(C)CC(C)C (stereo not given),outcome,[15],inactive
C[N+](C)(C)CC(=O)[O-],outcome,[16],inactive
same,outcome,[17],inactive
O=C(Oc1ccccc1)c1ccccc1,outcome,[18],inactive
same,AC50,[19],45.2 µM (active)
